# Measurements as given in PubChem BioAssay (Tox21).
# Where “and” joins values, the source holds several entries; their conditions need not be identical. Identical values can stand only once. Inconclusive results are not listed. Where a call stands in place of a potency, no number is given. The source holds several records for some structures; these can differ, active in one and inactive in another. Calls of active or inactive are those of the source. Unless noted, the call rests on the fitted dose curve.
# Legend:
# [1] = Nuclear factor erythroid 2-related factor 2/antioxidant responsive element (Nrf2/ARE) small molecule agonists: qHTS cell viability counter screen in human keratinocytes (AID 1919968; active means well fitted curve in the direction sought with a large enough effect in the repeat runs; an effect the other way counts as inactive or inconclusive; further: nearly all actives have a fitted effect of over 55% in size)
# Method in brief: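 Cells of the KeratinoSens line were plated at 1,500 per well and left for 5 h before compound transfer from DMSO stocks. After a 23 h incubation (37 C, 5% CO2), CellTiter-Fluor was added. Signal was taken as fluorescence intensity 1 h later.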
# [2] = Nuclear factor erythroid 2-related factor 2/antioxidant responsive element (Nrf2/ARE) small molecule agonists: luciferase reporter gene qHTS assay in human keratinocytes (AID 1919969); further: nearly all actives have a fitted effect of over 35% in size; further: potency means the concentration at half of the fitted maximal effect
# [3] = target: Gonadotropin-releasing hormone receptor (Homo sapiens) (UniProt P30968); experiment: Human gonadotropin-releasing hormone receptor (GnRHR) small molecule agonists, calcium flux assay in GnRHR-HEK293 cells (AID 1920063); further: nearly all actives have a fitted effect of over 35% in size
# Chain of Gonadotropin-releasing hormone receptor (Homo sapiens) (P30968 whole entry, looked up): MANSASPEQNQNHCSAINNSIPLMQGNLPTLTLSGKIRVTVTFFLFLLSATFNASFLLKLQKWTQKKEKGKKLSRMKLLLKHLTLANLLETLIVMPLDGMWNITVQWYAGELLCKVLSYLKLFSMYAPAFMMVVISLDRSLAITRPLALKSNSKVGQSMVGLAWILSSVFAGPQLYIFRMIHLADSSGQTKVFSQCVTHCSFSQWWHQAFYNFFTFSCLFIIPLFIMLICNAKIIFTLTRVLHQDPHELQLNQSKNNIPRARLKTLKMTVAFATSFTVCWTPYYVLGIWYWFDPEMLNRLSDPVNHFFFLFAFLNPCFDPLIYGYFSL
# Method in brief: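 Compounds dissolved in DMSO are pin-transferred onto dye-loaded GnRHR-HEK293 cells, which were seeded 18 h before at 37 C/5% CO2. Calcium signal is read as fluorescence intensity at 1 s intervals for 3 min.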
# [4] = target: KiSS-1 receptor (Homo sapiens) (UniProt Q969F8); experiment: Human kisspeptin (KISS1R) small molecule agonists, calcium flux assay in KISS1R-HEK293 cells (AID 1920064; active means well fitted curve in the direction sought with a large enough effect in the repeat runs; an effect the other way counts as inactive or inconclusive)
# Chain of KiSS-1 receptor (Homo sapiens) (Q969F8 whole entry, looked up): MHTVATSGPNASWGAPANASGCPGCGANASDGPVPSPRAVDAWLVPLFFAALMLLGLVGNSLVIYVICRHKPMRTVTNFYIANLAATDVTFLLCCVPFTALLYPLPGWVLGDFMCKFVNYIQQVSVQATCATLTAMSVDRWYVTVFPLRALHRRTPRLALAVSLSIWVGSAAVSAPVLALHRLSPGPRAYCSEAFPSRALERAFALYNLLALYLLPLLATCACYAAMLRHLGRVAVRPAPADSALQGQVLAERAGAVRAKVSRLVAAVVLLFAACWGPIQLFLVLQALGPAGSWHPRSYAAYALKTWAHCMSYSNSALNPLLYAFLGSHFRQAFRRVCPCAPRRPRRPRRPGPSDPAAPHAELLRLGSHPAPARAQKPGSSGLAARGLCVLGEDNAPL
# Method in brief: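 Cell line: HEK293, stable human KISS1R. Dye loading 1 h at 37 C after 18 h culture. Read: kinetic fluorescence, 480/540 nm, 3 min at 1 s intervals.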
# [5] = G protein-coupled receptor (GPCR) small molecule agonists, calcium flux assay: HEK293 wild type cell line counter screen (AID 1920065)
# Method in brief: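 Tox21 10K compounds, 15 concentrations each in triplicate, pin-transferred in DMSO onto dye-loaded cells; kinetic read at 480/540 nm for 3 min, 1 s intervals.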
# [6] = p53 small molecule agonists, cell-based qHTS assay with rat liver microsomes (AID 1963578)
# Method in brief: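 With rat liver microsomes and NADPH present (0.5 mg/mL final each), p53RE-bla cells are treated with compound for 16 h at 37 C. LiveBLAzer detection mixture is then applied for 2 h at room temperature in the dark.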
# [7] = p53 small molecule agonists, cell-based qHTS assay with human liver microsomes: qHTS cell viability counter screen (AID 1963579); further: nearly all actives have a fitted effect of over 45% in size
# Method in brief: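 In this multiplexed counter screen, the reporter plates were subsequently treated with CellTiter-Glo so that cell viability, reflected by luminescence, could be recorded for p53RE-bla cells dosed 16 h with compounds under microsomal activation (HLM and NADPH).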
# [8] = p53 small molecule agonists, cell-based qHTS assay with rat liver microsomes: qHTS cell viability counter screen (AID 1963580); further: nearly all actives have a fitted effect of over 45% in size
# Method in brief: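 Counter screen for cytotoxicity under metabolic activation: rat liver microsomes and NADPH, 0.5 mg/mL final each, added with compounds to p53RE-bla HCT-116 cells; 16 h at 37 C, then ATP luminescence read.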
# [9] = p53 small molecule agonists, cell-based qHTS assay: qHTS cell viability counter screen (AID 1963581); further: nearly all actives have a fitted effect of over 45% in size; further: potency means the concentration at half of the fitted maximal effect
# Method in brief: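 ATP content measured by luminescence in HCT-116 p53RE-bla cells treated 16 h at 37 C, same wells as the reporter screen.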
# [10] = p53 small molecule agonists, cell-based qHTS assay (AID 1963582; active means well fitted activation curve with a large enough effect in the signal ratio in the repeat runs, not every such curve was filed as active; the % refers to the signal ratio)
# Method in brief: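 16 h compound exposure (37 C) of p53 response element–bla cells, preceded by 5 h recovery at 37 C/5% CO2; read-out via LiveBLAzer B/G FRET substrate, 2 h RT, fluorescence intensity.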
# [11] = target: 5-hydroxytryptamine receptor 2A (Homo sapiens) (UniProt P28223); experiment: 5-hydroxytryptamine receptor 2A (HTR2A) small molecule antagonists, cell-based qHTS assay (AID 1963586); further: nearly all actives have a fitted effect of over 45% in size
# Chain of 5-hydroxytryptamine receptor 2A (Homo sapiens) (P28223 whole entry, looked up): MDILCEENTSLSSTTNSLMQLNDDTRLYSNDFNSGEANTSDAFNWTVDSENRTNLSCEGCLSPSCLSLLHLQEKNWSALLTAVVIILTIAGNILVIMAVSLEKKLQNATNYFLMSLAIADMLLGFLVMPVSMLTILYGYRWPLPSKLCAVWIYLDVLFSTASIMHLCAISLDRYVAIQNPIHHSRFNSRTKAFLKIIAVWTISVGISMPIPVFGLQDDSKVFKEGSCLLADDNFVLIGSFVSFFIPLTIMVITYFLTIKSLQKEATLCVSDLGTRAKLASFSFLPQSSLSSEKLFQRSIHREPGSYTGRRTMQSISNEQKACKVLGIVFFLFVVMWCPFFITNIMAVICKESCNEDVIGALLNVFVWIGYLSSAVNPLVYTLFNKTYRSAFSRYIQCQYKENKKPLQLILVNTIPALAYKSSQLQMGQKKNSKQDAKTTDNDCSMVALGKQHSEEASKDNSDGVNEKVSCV
# Method in brief: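 CHO cells stably expressing human HTR2A were plated for 18 h at 37 C, then loaded with calcium dye for 1 h. Compounds were preincubated 5 min at room temperature before DOI (4 nM solution) was added. Kinetic fluorescence was read for 3 min.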
# [12] = target: Muscarinic acetylcholine receptor M1 (Homo sapiens) (UniProt P11229); experiment: Cholinergic receptor muscarinic 1 (CHRM1) small molecule antagonists, cell-based qHTS assay (AID 1963588); further: nearly all actives have a fitted effect of over 40% in size
# Chain of Muscarinic acetylcholine receptor M1 (Homo sapiens) (P11229 whole entry, looked up): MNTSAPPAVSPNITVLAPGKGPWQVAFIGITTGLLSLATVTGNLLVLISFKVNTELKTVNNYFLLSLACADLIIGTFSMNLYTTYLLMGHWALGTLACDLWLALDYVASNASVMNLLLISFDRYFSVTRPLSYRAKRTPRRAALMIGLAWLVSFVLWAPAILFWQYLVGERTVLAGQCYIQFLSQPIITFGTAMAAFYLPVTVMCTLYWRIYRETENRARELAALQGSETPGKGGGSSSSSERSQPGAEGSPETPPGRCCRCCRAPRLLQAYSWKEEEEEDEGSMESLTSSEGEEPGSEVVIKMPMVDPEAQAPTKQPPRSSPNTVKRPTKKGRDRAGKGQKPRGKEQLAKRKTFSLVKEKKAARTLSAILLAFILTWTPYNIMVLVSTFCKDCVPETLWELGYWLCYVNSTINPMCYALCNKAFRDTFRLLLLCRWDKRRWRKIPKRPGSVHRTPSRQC
# Method in brief: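 Compounds were tested at 15 concentrations in three independent runs. Dye-loaded CHRM1-CHO cells were exposed 5 min at room temperature before stimulation by acetylcholine added at 50nM. Intracellular calcium was read kinetically on FDSS for 3 min.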
# [13] = target: Muscarinic acetylcholine receptor M1 (Homo sapiens) (UniProt P11229); experiment: Cholinergic receptor muscarinic 1 (CHRM1) small molecule agonists, cell-based qHTS assay (AID 1963589); further: nearly all actives have a fitted effect of over 35% in size
# Method in brief: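 Homogeneous fluorescence calcium flux, agonist mode. Human M1-expressing CHO cells; compound dosed at 15 concentrations, three independent runs; signal sampled every 1 sec.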
# [14] = target: D(2) dopamine receptor (Homo sapiens) (UniProt P14416); experiment: Dopamine D2 receptor (DRD2) small molecule agonists, cell-based qHTS assay (AID 1963594); further: nearly all actives have a fitted effect of over 35% in size
# Chain of D(2) dopamine receptor (Homo sapiens) (P14416 whole entry, looked up): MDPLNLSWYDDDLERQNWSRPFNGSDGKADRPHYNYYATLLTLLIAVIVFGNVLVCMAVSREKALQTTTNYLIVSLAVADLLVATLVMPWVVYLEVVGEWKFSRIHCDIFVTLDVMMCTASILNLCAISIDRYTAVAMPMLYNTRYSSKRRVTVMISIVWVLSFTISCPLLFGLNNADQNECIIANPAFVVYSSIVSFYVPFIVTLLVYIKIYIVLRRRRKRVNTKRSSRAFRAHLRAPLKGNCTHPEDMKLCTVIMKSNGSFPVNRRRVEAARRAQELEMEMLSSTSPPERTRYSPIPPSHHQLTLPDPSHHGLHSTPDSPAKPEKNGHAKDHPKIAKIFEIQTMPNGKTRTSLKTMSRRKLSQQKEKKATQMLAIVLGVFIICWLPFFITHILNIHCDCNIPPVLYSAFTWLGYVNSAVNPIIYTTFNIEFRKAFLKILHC
# Method in brief: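 HEK293 cells stably expressing DRD2 were cultured 24 h at 37 C, then given Ro20-1724 (0.1 mM final) and compounds for 10 min at room temperature. NKH477 (200nM) was then added for 30 min. cAMP was read by HTRF.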
# [15] = target: D(2) dopamine receptor (Homo sapiens) (UniProt P14416); experiment: Dopamine D2 receptor (DRD2) small molecule antagonists, cell-based qHTS assay (AID 1963595; active means well fitted inhibition curve with a large enough effect in the signal ratio in the repeat runs, with a control signal flat; the % refers to the signal ratio)
# Method in brief: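 Cells were plated and grown for 24 h at 37 °C. Ro20-1724 (0.1 mM final) went in first, then compound for 10 min. NKH477 (200 nM) with quinpirole (12 nM) followed for 30 min at RT, then HTRF detection reagents for 1 h.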
# [16] = target: 5-hydroxytryptamine receptor 2A (Homo sapiens) (UniProt P28223); experiment: 5-hydroxytryptamine receptor 2A (HTR2A) small molecule agonists, cell-based qHTS assay (AID 1963587); further: nearly all actives have a fitted effect of over 30% in size
# Method in brief: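 HTR2A-CHO cells, plated 18 h at 37 C/5% CO2, dye-loaded 1 h at 37 C; compounds in DMSO added by pin tool (agonist mode). Intracellular calcium flux read as kinetic fluorescence on FDSS over 2 min at 1 s intervals.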
# [17] = cAMP Responsive Elements (CRE) small molecule agonists, cell-based qHTS assay (AID 1963590)
# Method in brief: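 HEK 293T cells stably bearing CRE-bla were plated at 2,000 cells per well and rested 18 h. Compounds, positive controls or DMSO were added for 3 h at 37 C. LiveBLAzer B/G substrate was then loaded for 2 h at room temperature.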
# [18] = cAMP Responsive Elements (CRE) small molecule antagonists, cell-based qHTS assay (AID 1963591; active means well fitted inhibition curve with a large enough effect in the signal ratio in the repeat runs, not every such curve was filed as active; the % refers to the signal ratio)
# Method in brief: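 First, CRE-bla HEK293T cells settled 18 h at 37 C. Next, compound and 0.25 uM final NKH477 were applied for 3 h. Last, LiveBLAzer B/G substrate was loaded for 2 h at room temperature.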
# [19] = target: Beta-2 adrenergic receptor (Homo sapiens) (UniProt P07550); experiment: Adrenergic beta2 receptor (ADRB2) small molecule agonists, cell-based qHTS assay (AID 1963593);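 further: CHO cells stably overexpressing human ADRB2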
# Chain of Beta-2 adrenergic receptor (Homo sapiens) (P07550 whole entry, looked up): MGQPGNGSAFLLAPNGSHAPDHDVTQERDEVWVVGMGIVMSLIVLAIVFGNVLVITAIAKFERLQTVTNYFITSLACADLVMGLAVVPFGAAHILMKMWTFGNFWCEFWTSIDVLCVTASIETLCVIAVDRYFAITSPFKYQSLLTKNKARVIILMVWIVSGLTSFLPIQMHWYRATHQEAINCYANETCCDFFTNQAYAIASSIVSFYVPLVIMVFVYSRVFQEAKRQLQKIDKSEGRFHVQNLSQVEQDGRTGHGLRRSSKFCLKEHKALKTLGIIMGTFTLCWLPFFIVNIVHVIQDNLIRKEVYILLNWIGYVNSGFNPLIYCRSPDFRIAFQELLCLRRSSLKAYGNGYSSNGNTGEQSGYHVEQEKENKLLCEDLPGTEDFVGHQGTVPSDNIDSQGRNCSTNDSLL
# Method in brief: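 CHO cells stably over-expressing ADRB2 were plated overnight at 37C, then dosed with compounds plus a stimulation mix containing 100uM IBMX and 25uM Ro-20-1724 for 0.5hr at room temperature. cAMP was measured by HTRF competition, 1hr.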
# [20] = target: Beta-2 adrenergic receptor (Homo sapiens) (UniProt P07550); experiment: Adrenergic beta2 receptor (ADRB2) small molecule antagonists, cell-based qHTS assay (AID 1963592); further: series mostly up to about 92 µM; nearly all actives have a fitted effect of over 50% in size
# Method in brief: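 Assay format: CHO-ADRB2 cells, 18-20hr seeding at 37C/5% CO2, then compound plus 1nM isoproterenol agonist mix for 0.5hr RT. Homogeneous time-resolved fluorescence cAMP detection after 1hr, expressed as 665/615 nm ratio.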
SMILES,Potency [1],Potency [2],Potency [3],Potency [4],Potency [5],Potency [6],Potency [7],Potency [8],Potency [9],Potency [10],Potency [11],Potency [12],Potency [13],Potency [14],Potency [15],Potency [16],Potency [17],Potency [18],Potency [19],Potency [20]
c1ccc(Nc2ccccc2)cc1,inactive,61.1 µM (active) and inactive,inactive,inactive,inactive,inactive,inactive,inactive,inactive,inactive,inactive,inactive,inactive,inactive,inactive,,,,,
O=C(O)CS,inactive,inactive and 61.6 µM (active),inactive,inactive,inactive,,inactive,inactive,inactive,,inactive,,inactive,inactive,inactive,inactive,inactive,inactive,inactive,
O=C(O)C(=O)O,inactive,inactive,inactive,inactive,inactive,,inactive,inactive,inactive,,inactive,inactive,inactive,inactive,,inactive,inactive,inactive,,inactive
O=C(O)CCCC[C@@H]1SC[C@@H]2NC(=O)N[C@@H]21,inactive,inactive,inactive,inactive,inactive,,inactive,inactive,inactive,,inactive,inactive,inactive,inactive,inactive,,,inactive,inactive,inactive
CC(=O)/C=C/C1=C(C)CCCC1(C)C,inactive,inactive,inactive,inactive,inactive,,inactive,inactive,inactive,,inactive,inactive,inactive,inactive,inactive,inactive,inactive,inactive,inactive,inactive
O=C(O)c1cccc(C(=O)O)c1,inactive,inactive,inactive,inactive,inactive,,inactive,inactive,inactive,,inactive,inactive,,inactive,inactive,inactive,inactive,inactive,inactive,inactive
OC1C(O)C(O)C(O)C(O)C1O (configuration not stated),inactive,inactive,inactive,inactive,inactive,,inactive,inactive,inactive,,inactive,inactive,inactive,,inactive,inactive,inactive,inactive,inactive,inactive
C=C[Si](OCCOC)(OCCOC)OCCOC,inactive,inactive,inactive,inactive,inactive,,inactive,inactive,inactive,inactive,inactive,inactive,inactive,inactive,inactive,,inactive,inactive,inactive,inactive
O=C(O)CCC(=O)O,inactive,inactive,inactive,inactive,inactive,,inactive,inactive,42.1 µM (active) and inactive,,inactive,inactive,,inactive,inactive,inactive,inactive,inactive,,inactive
COc1ccc(C)cc1N,inactive,inactive,inactive,inactive,inactive,,inactive,inactive,inactive,inactive,inactive,inactive,inactive,,inactive,inactive,inactive,inactive,,
Cc1occc(=O)c1O,inactive,inactive,inactive,inactive,inactive,,inactive,inactive,inactive,,,inactive,inactive,inactive,inactive,,inactive,inactive,inactive,inactive
O=Nc1ccc(O)cc1,inactive,inactive,inactive,inactive,inactive,,inactive,inactive,inactive,,inactive,inactive,,inactive,inactive,inactive,inactive,inactive,inactive,inactive
Cc1c(N(C)C)c(=O)n(-c2ccccc2)n1C,inactive,69.8 µM (active) and inactive,inactive,inactive,inactive,,inactive,inactive,inactive,,inactive,inactive,inactive,inactive,inactive,inactive,,inactive,inactive,inactive
CCCCCCCCCCCO,inactive,inactive,inactive,inactive,inactive,inactive,inactive,,inactive,inactive,inactive,inactive,inactive,,inactive,inactive,inactive,inactive,,inactive
O=c1oc(=O)c2cc3c(=O)oc(=O)c3cc12,inactive,inactive,inactive,inactive,inactive,,inactive,inactive,inactive,,inactive,inactive,inactive,inactive,inactive,inactive,inactive,inactive,,inactive
Nc1ccc(S(=O)(=O)Nc2cnc3ccccc3n2)cc1,inactive,inactive,inactive,inactive,inactive,inactive,inactive,,inactive,inactive,inactive,,inactive,inactive,inactive,inactive,inactive,inactive,inactive,inactive
